# Source: PubChem BioAssay
# This is a sample that favours compounds with a hit; in the whole collection about 1.5% have one here.
# Insulin prom up – MIN6 insulin promoter up-regulation | MIN6 insulin promoter-GFP reporter, high-content imaging; stronger effect = higher value | z-score at 5 µM | actives 0.3% (n = 190,000);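 active = z-score above 3 at 5 µM with at least 500 cells counted in the well; inconclusive = wells under 500 cells, flagged as cytotoxic or low count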
# S1P4 antag – blocks the human S1P4 receptor. AID 1510. actives 0.26% (n = 220,000). inhibition, % at 4.98 µM. S1P4-expressing cells, antagonist mode, reporter read-out; in the data active = inhibition above about 29%;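 note: 0% = wells stimulated with agonist and 100% = vehicle wells without agonist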
# Target sequence (O95977 whole entry, looked up): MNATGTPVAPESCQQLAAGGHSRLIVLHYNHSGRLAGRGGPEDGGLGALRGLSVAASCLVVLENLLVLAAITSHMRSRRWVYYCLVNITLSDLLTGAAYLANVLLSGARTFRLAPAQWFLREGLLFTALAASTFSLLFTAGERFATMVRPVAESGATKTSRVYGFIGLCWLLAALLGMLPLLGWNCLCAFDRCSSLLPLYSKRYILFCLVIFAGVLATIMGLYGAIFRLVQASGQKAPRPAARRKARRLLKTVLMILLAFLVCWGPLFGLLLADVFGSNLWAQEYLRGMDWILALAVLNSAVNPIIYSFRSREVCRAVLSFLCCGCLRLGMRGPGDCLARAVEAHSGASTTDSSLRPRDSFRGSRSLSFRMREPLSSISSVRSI
# INS promoter inh – TRM-6 insulin promoter activity inhibition | inhibition, % at 2 µM | actives 0.9% (n = 130,000) | TRM-6 cells (human fetal islet line), insulin promoter-eGFP reporter, imaging; reporter expression induced with tamoxifen;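 active = inhibition above the mean plus 3 SD, with well images judged a real hit on visual review, cut at about 60% in these data, passing the limit was not always enough; inconclusive = inhibition over the cutoff but images rejected on review; inactive = inhibition not above the cutoff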
# S1P4 agonist – activates the human S1P4 receptor; O95977; S1P4-expressing cell line, agonist reporter assay; activation, % at 4.98 µM; actives 0.35% (n = 220,000); AID 1509; in the data active = activation above about 11%;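 note: 0% = DMSO vehicle and 100% = reference agonist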
# Hsp70 act – switches on Hsp70 transcription; HeLa Hsp70 promoter luciferase reporter, luminescence; scaled: vehicle 0, proteasome-inhibitor control 100%; activation, % at 10 µM; actives 0.04% (n = 200,000);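 active = activation above the mean across all tested compounds plus 3 SD, cutoff set per campaign, cut at about 5.5% in these data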;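 note: 100% = MG132 at 30 µM as the positive control and 0% = DMSO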
# S1P3 antagonist – S1P3 (human) receptor antagonism | AID 485 | CHO S1P3 NFAT-BLA reporter, FRET fluorescence, antagonist mode | actives 0.27% (n = 170,000) | inhibition, % at 4.98 µM;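 active = inhibition above the plate cutoff, the mean inhibition of test wells on that plate plus 3 SD, cut at about 28% in these data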;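 note: cells challenged with S1P at its EC80 of 0.8 µM; blue over green emission ratio from cleaved BLA substrate after 4 h stimulation; 0% = S1P-stimulated wells and 100% = unstimulated DMSO-only wells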
# The depositor's hits bear a star; i = inactive; ? = inconclusive; nt = not tested or not shown.
SMILES,Insulin prom up,S1P4 antag,INS promoter inh,S1P4 agonist,Hsp70 act,S1P3 antagonist
COC(=O)c1cc(NC(=O)c2cccc(Cl)c2)c(=O)oc1/C=C/Nc1cc(C)cc(C)c1,15*,-11,i,-1,-1,25
Nc1ccc2nc(SCC(=O)N3CCOCC3)sc2c1,1.2,-13,80*,2,0,-4
Cc1cc(C)c2c(c1)/C(=C/C(=O)c1ccc(Br)s1)C(=O)N2,-0.12,18,nt,-1,0,nt
CCOC(=O)c1c(C)nc2ccccn12,0.72,-14,nt,-1,0,70*
O=C(CN1C2CCC1CC(NC(=O)Nc1ccccc1)C2)NCc1ccco1 (stereo not given),-0.09,9,58,1,0,nt
C=CCC(COCc1ccccc1)NS(=O)(=O)c1ccccc1Br (stereo not given),0.31,nt,nt,nt,nt,nt
Cc1nc2c(Cl)cc(Cl)cc2[nH]1,-0.31,-4,73*,-3,1,nt
Cc1cc(C(=O)Oc2cccnc2)ccc1[N+](=O)[O-],-0.21,-5,83*,-2,0,-22
COc1ccc(-c2cc(N)n(S(=O)(=O)c3c(F)c(F)c(F)c(F)c3F)n2)cc1OC,-0.37,26,50,0,20*,0
CC1CCc2c(sc3nn[nH]c(=O)c23)C1 (stereo not given),4.2*,-13,20,0,0,nt
C=CCOc1cccc(C2c3c(oc4ccc(F)cc4c3=O)C(=O)N2CCCN2CCOCC2)c1 (stereo not given),-0.88,nt,nt,nt,nt,14
CCC1(C)OC(=O)N(CCCn2ccnc2C)C1(C)O (stereo not given),-0.67,-20,3,1,0,nt
C=CCNc1ncnc2c1[nH]c1ccc(Cl)cc12,0.14,-12,93*,0,0,nt
Cc1ccc(CS(=O)(=O)Cc2ccc(C(=O)NCc3cccs3)o2)cc1,0.4,10,6,3,0,6
CCOC(=O)/C(=C/C=C1\Sc2cc(OCC)c(OCC)cc2N1CC)C(C)=O,16*,-10,i,-3,0,-14
CC(C)C(C)(C#N)NC(=O)CSc1nnc(C(F)(F)F)n1C (stereo not given),3*,-7,-11,2,0,nt
Cn1cc(/C=C2\SC(=S)N(NC(=O)c3cccc(Cl)c3)C2=O)c2ccccc21,7.3*,-23,nt,-1,nt,1
Clc1ccc2c(N/N=C/c3ccc(Br)cc3)ccnc2c1,-0.42,-4,92*,0,0,1
CC(=O)Nc1ccc(Cl)cc1C1COC(=O)C1=N (stereo not given),-0.15,-2,nt,0,0,-9
CCOc1ccc(-n2c(O)cc(=O)[nH]c2=O)cc1,-0.06,-8,nt,1,nt,-1
Cc1ccc(/C=N/Nc2ccc3c(C(F)(F)F)cc(C(F)(F)F)nc3n2)cc1,-0.15,-20,71*,3,0,nt
Cc1ccc[n+](CC(=O)/C=C2\N(C)c3ccccc3C2(C)C)c1,0.25,-30,13,1,0,3
COc1cccc2c1OC1(CCN(C(C)C)CC1)N1N=C(c3cccnc3)CC21 (stereo not given),0.57,-5,nt,-1,nt,3
CCCCCCCCCOC(=O)C(CC(=O)O)N1CCOCC1 (stereo not given),nt,6,68*,-4,0,nt
CCCCCCOc1ccc(N2C(=O)CC(N3CCN(CCN=CC4C(=O)CC(C)(C)CC4=O)CC3)C2=O)cc1 (stereo not given),-0.66,7,nt,0,0,-10
SMILES,Insulin prom up,S1P4 antag,INS promoter inh,S1P4 agonist,Hsp70 act,S1P3 antagonist
Oc1ccc(/C=N/Nc2ccnc3cc(Cl)ccc23)c(O)c1,nt,-5,nt,1,nt,-4
Cc1cccnc1NC1CCCCC1,0.38,-31,79*,1,0,-6
Cc1ccc(CCNC(=O)CN2C(=O)COc3ccccc32)cc1,0.29,-2,29,-1,0,12
CC(C)CCNCC(=O)NC(c1ccccc1)c1ccccc1,-0.47,-3,-27,0,0,2
COC(=O)C1c2ccccc2-c2ccccc21,-0.66,-3,25,-2,0,-22
CCCCn1c(N)c(NCCC(C)C)c(=O)[nH]c1=O,-0.16,-10,82*,-2,0,5
Cn1cc(/C=C2\SC(=S)N(NC(=O)c3ccccc3)C2=O)c2ccccc21,nt,-19,-12,0,0,4
COc1ccc2nc(SCC(=O)Nc3ccccc3)[nH]c2c1,0.6,4,23,0,0,-7
c1nc(NC2CCCCCC2)c2[nH]cnc2n1,0.49,4,70*,0,0,-17
COc1ccc(C2=C(N)c3ccccc3C2=O)cc1,0.83,4,71*,2,0,2
O=S1(=O)CCC(NC(=S)N2CCCCC2)C1 (stereo not given),0.2,2,-75,2,0,-3
CCOC(=O)c1nnn(-c2nonc2N)c1CSc1ccccc1,nt,-23,-14,2,0,nt
CCCNc1nc(N2CCCC2)nc(N2CCCC2)n1,nt,6,83*,1,0,-16
COc1cc(N=Nc2cccc(S(N)(=O)=O)c2)c2ccccc2c1N,5.9*,-10,nt,-1,nt,0
Cc1ccc2c(c1)nnn2C1CCN(C(=O)NCc2ccccc2)CC1,0.12,15,25,-4,0,-11
O=C(COc1cccc(F)c1)N1c2ccccc2Sc2ccccc21,-1.4,5,79*,1,0,-13
C=CCN(c1ccccc1)S(=O)(=O)c1cccc2cccnc12,0.47,-9,nt,-1,nt,14
C=CCn1c(SCC(=O)c2ccc(O)c(O)c2)nnc1-c1ccccc1OC,-0.33,-30,15,1,0,0
CC(=O)c1c(C)[nH]c(C(=O)COC(=O)c2ccc3c(=O)n4c(nc3c2)CCC4)c1C,0.99,4,nt,1,0,-9
CC1CCCN(c2nc3c(c(=O)n(C)c(=O)n3C)n2CCSc2nc3ccccc3s2)C1 (stereo not given),3.2*,-4,nt,-1,0,-18
O=C(NCCN1CCCC1)C1(S(=O)(=O)c2ccc(Cl)cc2)CC1,3.1*,-2,-31,-1,0,-26
Cc1nn(CC(=O)Nc2ccc(Cl)cn2)c(C)c1Br,-0.18,-21,-50,2,0,8
CCOC(=O)c1sc2nc(NC(=O)c3cccs3)sc2c1C,nt,nt,nt,nt,nt,70*
Cc1ccc(-n2c(=O)[nH]cc(C(=O)Nc3ccc4c(c3)OCCO4)c2=O)cc1C,-0.14,4,86*,3,0,-15
COC(=O)c1cc2sc(Cl)cc2n1CC(=O)N1CCCc2ccccc21,0.78,8,-30,1,0,41
Fc1ccccc1CSc1nc2ccccc2[nH]1,0.41,-4,74*,-2,1,nt
Cc1ccc(C)c(S(=O)(=O)N2C(=S)NC(=O)C2C(C)C)c1 (stereo not given),-0.01,-7,80*,0,0,nt
